Screening results (PubChem)
FLuc modulator: qHTS profiling assay for firefly luciferase inhibitor/activator using purifed enzyme and Km concentrations of substrates (counterscreen for miR-21 project); Luciferin 4-monooxygenase (Photinus pyralis), P08659; purified FLuc, Km substrates, luminescence inhibition; Potency, µM (highest dose often 57.5 µM), actives largely listed as inhibitors; 360,000 compounds, 6.9% hits; AID 588342, 2011; further: nearly all actives have a fitted effect of over 55% in size
Target sequence (P08659 whole entry, looked up): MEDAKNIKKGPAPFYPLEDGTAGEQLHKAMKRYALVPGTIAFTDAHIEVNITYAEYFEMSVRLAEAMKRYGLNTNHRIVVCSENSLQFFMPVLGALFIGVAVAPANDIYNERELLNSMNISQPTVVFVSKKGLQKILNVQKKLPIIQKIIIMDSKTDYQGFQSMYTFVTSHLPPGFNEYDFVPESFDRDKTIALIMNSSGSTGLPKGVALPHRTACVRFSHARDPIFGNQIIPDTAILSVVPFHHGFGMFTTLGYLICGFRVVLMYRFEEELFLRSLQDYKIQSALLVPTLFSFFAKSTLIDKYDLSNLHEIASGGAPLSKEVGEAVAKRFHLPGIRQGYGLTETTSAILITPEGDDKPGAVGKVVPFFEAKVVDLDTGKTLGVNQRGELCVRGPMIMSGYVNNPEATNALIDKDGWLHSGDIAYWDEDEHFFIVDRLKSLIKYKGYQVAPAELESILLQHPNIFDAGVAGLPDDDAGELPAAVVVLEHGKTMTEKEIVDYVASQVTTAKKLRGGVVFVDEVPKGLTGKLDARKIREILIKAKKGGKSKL
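Purified P. pyralis luciferase (10nM final) with 10uM D-luciferin and 10uM ATP (Km levels) in 50mM Tris acetate pH 7.5, 10mM Mg acetate, 0.01% Tween-20, 0.05% BSA; qHTS 6-point titration, ~60 µM downward; luminescence read.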
ELG1 DNA repair: qHTS screen for small molecules that inhibit ELG1-dependent DNA repair in human embryonic kidney (HEK293T) cells expressing luciferase-tagged ELG1. HEK293T ELG1-luciferase reporter, luminescence, 16 h; DNA damage induced by 5-fluorouridine. Potency, µM (series often up to 46.1 µM), actives largely listed as inhibitors. AID 504467, 2011. 330,000 compounds, 2.3% hits; further: nearly all actives have a fitted effect of over 55% in size
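HEK293T cells expressing luciferase-tagged ELG1 (2,000/well) received 5-Fluorouridine plus compound or DMSO for 16 hr at 37 °C. Luciferase was read by ONE-Glo luminescence after 30 min at room temperature.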
NPC1 prom act: qHTS Assay for NPC1 Promoter Activators | Huh7 NPC1 promoter luciferase reporter, 24 h | Potency, µM (highest dose often 9.22 µM), usual class: activators | 320,000 compounds, 2.4% hits | AID 485313, 2010; further: nearly all actives have a fitted effect of over 60% in size
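Huh7 cells stably carrying NPC1 promoter–luciferase, plated in Opti-MEM with 10% FBS for 2 h, were exposed to compound in DMSO for 24 h at 37 °C; luciferase reagent was added for 10 min and luminescence read.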
SMN2 splice up: qHTS Assay for Enhancers of SMN2 Splice Variant Expression | Potency, µM (doses to about 46.1 µM), hits mostly activators | 210,000 compounds, 2.8% hits | HEK293 SMN2-luciferase splicing reporter, luminescence, 30-36 h; further: nearly all actives have a fitted effect of over 55% in size
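HEK293 cells carry an SMN2 […]–luciferase reporter in which exon 7 inclusion puts luciferase in frame. Cells were plated 10-12 h before compound addition, then incubated 30-36 h at 37C. ONE-Glo luminescence was read; sodium butyrate at 4.5 mM final served as control.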
ELG1 genotox: qHTS screen for small molecules that induce genotoxicity in human embryonic kidney (HEK293T) cells expressing luciferase-tagged ELG1; AID 504466, 2011; HEK293T ELG1-luciferase reporter, luminescence, 16 h; 330,000 compounds, 1.3% hits; Potency, µM (titrated, usually from 46 µM), usual class: activators; further: nearly all actives have a fitted effect of over 60% in size
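Step 1: seed 2,000 HEK293T ELG1-luciferase cells per well. Step 2: add compound or DMSO, incubate 16 hr at 37 °C. Step 3: ONE-Glo, 30 min at room temperature, read luminescence.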
Rab9 promoter act: qHTS Assay for Rab9 Promoter Activators; Huh7 Rab9 promoter-luciferase reporter, luminescence, 24 h; Potency, µM (series often up to 9.22 µM), usual class: activators; 320,000 compounds, 2.8% hits; further: nearly all actives have a fitted effect of over 60% in size
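Using Huh7 cells stably transfected with Rab9 promoter–luciferase, compounds were incubated 24 h at 37 °C, 5% CO2; luciferase luminescence was read 10 min after reagent addition.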
Large screens that a line does not name were inactive. Compounds with a hit are over-represented: about 9.2% of the library has one in this group of screens. The call rests on the fitted dose curve; in most records, active means well fitted curve in the direction sought with a large enough effect; inconclusive means small, poorly fitted or top-dose-only effect, or another doubt; inactive means no such curve, though single readings can be large; an effect the other way counts as inactive or inconclusive.

Cc1cccc(NC(=O)c2c(O)c3ccccc3[nH]c2=O)c1	FLuc modulator inconclusive, ELG1 DNA repair inconclusive, NPC1 prom act 1.6µM, ELG1 genotox inconclusive, Rab9 promoter act 0.71µM (no result: SMN2 splice up)
Cc1cc(C)n2cc(CSc3nnc(SCc4cn5c(C)cc(C)nc5n4)s3)nc2n1	none
Cc1ccc(NC(=O)c2ccccc2-c2ccc(C(F)(F)F)cc2)cc1S(=O)(=O)N1CCOCC1	ELG1 DNA repair 21µM
CN(Cc1ccc(Cl)s1)C(=O)CNC(=O)CNC(=O)c1ccc(Cl)cc1Cl	none (no result: FLuc modulator, SMN2 splice up)
CCc1ccccc1NC(=O)c1cc2sccc2n1C	FLuc modulator inconclusive, Rab9 promoter act inconclusive
Cc1ccc(-n2c(C)cc(C=C(C#N)C#N)c2C)cc1	FLuc modulator 19µM, ELG1 DNA repair inconclusive
O=C(O)CSc1ncnc2sc(-c3ccccc3)cc12	FLuc modulator 13.5µM
c1ccc2sc(SCc3ccc(-c4nnco4)cc3)nc2c1	FLuc modulator 4.8µM, ELG1 DNA repair inconclusive, NPC1 prom act 1.4µM, SMN2 splice up 13µM, ELG1 genotox inconclusive, Rab9 promoter act 3.2µM
Cc1ccc2nc(/C(C#N)=C\c3cc(O)ccc3[N+](=O)[O-])[nH]c2c1	FLuc modulator 19µM
O=C(OCC(=O)N1CCCCCC1)c1ccc(F)cc1F	FLuc modulator 13.5µM, ELG1 DNA repair inconclusive, Rab9 promoter act 3.55µM (no result: SMN2 splice up)
CC(=O)N1CCCN(Cc2cn(-c3cccc(C)c3)nc2-c2cccc(F)c2)CC1	FLuc modulator 17µM (no result: SMN2 splice up)
O=C(c1cc(=O)[nH]c2ccccc12)N1CCN(S(=O)(=O)c2ccc(Cl)cc2)CC1	ELG1 DNA repair 23µM (no result: SMN2 splice up)
COc1ccc(O[C@H]2C=C[C@@H](c3ccccc3)O[C@@H]2COC(=O)CC/C(C)=N/OC[C@@H](O)[C@H]2O[C@@H]3OC(C)(C)O[C@@H]3[C@H]2O)cc1	ELG1 DNA repair inconclusive
COc1cc(Cl)c(C)cc1NC(=O)COC(=O)C1=COCCO1	ELG1 DNA repair inconclusive (no result: SMN2 splice up)
COc1cc(OC)cc(C(=O)/C=C2\Sc3ccccc3N2C)c1	FLuc modulator 7.6µM, ELG1 DNA repair inconclusive, NPC1 prom act inconclusive, ELG1 genotox inconclusive, Rab9 promoter act inconclusive (no result: SMN2 splice up)
Nc1nc2ccccc2cc1-c1cccs1	FLuc modulator 11µM, ELG1 DNA repair inconclusive, NPC1 prom act 4.5µM, ELG1 genotox inconclusive, Rab9 promoter act inconclusive (no result: SMN2 splice up)
O=C(CCNC(=O)c1ccccc1Cl)Nc1nc2ccccc2[nH]1	none (no result: FLuc modulator, NPC1 prom act, SMN2 splice up, Rab9 promoter act)
Cc1ccc2[nH]c(CSc3nnc(C)s3)cc(=O)c2c1	none (no result: ELG1 DNA repair, NPC1 prom act, SMN2 splice up, ELG1 genotox, Rab9 promoter act)
Cc1oc(/N=C/c2ccc(Cl)cc2)c(C#N)c1C	FLuc modulator 11µM
Nc1c(C(=O)NCCN2CCOCC2)c2nc3ccccc3nc2n1-c1cccc(F)c1	ELG1 DNA repair inconclusive
C(=C\c1nc(N2CCCCCC2)c2ccccc2n1)/c1ccccc1	FLuc modulator 8.49µM (no result: SMN2 splice up)
COc1ccccc1NC(=O)Nc1c(C)nn(C)c1C	none
CCNC(=O)NC(=O)C(C)Oc1ccc(Br)cc1Br (centres undefined)	FLuc modulator 17µM, SMN2 splice up inconclusive, ELG1 genotox inconclusive
CCSC1=C(C#N)C(c2ccc(C)s2)CC(=O)N1 (centres undefined)	FLuc modulator 27µM
CCc1ccccc1NC(=O)c1cnn2c(C(F)(F)F)cc(-c3ccc(OC)c(OC)c3)nc12	none (no result: ELG1 DNA repair, NPC1 prom act, ELG1 genotox, Rab9 promoter act)
COc1ccc(-c2cccc(NS(=O)(=O)c3cc([N+](=O)[O-])ccc3Cl)c2)nn1	none (no result: SMN2 splice up)
